Experimental data from PubChem BioAssay (NCATS).
Where “and” joins values, the source holds several entries; their conditions need not be identical. Identical values can stand only once. Inconclusive results are not listed. Calls of active or inactive are those of the source. Unless noted, calls come from the whole dose curve; as a rule, active = well fitted curve in the direction sought with a large enough effect; inconclusive = small, poorly fitted or top-dose-only effect, or another doubt; inactive = no such curve, though single readings can be large; an effect the other way counts as inactive or inconclusive.

Key:
[1] = qHTS assay for measurement of the activity of small molecule inhibitors on Zika virus induced Caspase-3 activity in human iPSC derived neural progenitor cells (hNPCs) (AID 1224857); note: % of control where 0% means no effect; nearly all actives have a fitted effect of over 65% in size
Outline: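 Cells were plated at 350 per well and grown 16 to 20 hours. Compound pretreatment lasted one hour, after which ZIKV (2 FFU/cell) was added for 6 hours. Percent inhibition was normalized between uninfected and infected controls.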

[2] = qHTS assay for measurement of the activity of small molecule inhibitors on Zika virus induced Caspase-3 activity in human astrocytoma cells (AID 1224859);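 note: plate controls were ZIKV-infected untreated cells for no effect and uninfected cells for full effect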
Outline: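 Percent inhibition of virus-induced caspase-3/7 signal is calculated against uninfected and ZIKV-infected control cells. Cells are SNB-19, infected at 2 FFU/cell for 6 h after 1 h compound exposure.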

[3] = qHTS assay to identify small molecule inhibitors of chordoma cells - UCH-1 (AID 1259355); note: % is set by controls: 0 for no effect and ±100 for the full control effect; nearly all actives have a fitted effect of over 55% in size
Outline: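 A 48hr growth-inhibition format: each drug tested at 15 concentrations together with added auranofin, camptothecin, doxorubicin, rubitecan and topotecan, with cell viability quantified as CellTiter-Glo luminescence.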

[4] = qHTS assay to identify small molecule inhibitors of chordoma cells - UCH-2 (AID 1259356); note: series mostly up to about 46 µM; % is set by controls: 0 for no effect and ±100 for the full control effect
[5] = P-glycoprotein substrates identified in KB-8-5-11 adenocarcinoma cell line, qHTS therapeutic library screen (AID 1346987); note: nearly all actives have a fitted effect of over 65% in size; note: potency is the fitted concentration of half-maximal effect
Outline: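 In this qHTS, P-gp-rich KB-8-5-11 cells received library compounds across a concentration range. Viability was quantified by luminescence after 72 h at 37 degree C.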

[6] = target: Atrial natriuretic peptide receptor 1 (Homo sapiens) (UniProt P16066); test: Natriuretic polypeptide receptor (hNpr1) antagonism - Pilot screen (AID 1347049; calls by dose curve;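 note: HEK293 cells with hNpr1 and GloSensor cGMP luciferase stimulated by 0.1 nM hNppA; agonist-evoked cGMP luminescence read 20 min after hNppA addition; series mostly up to about 58 µM; % is set by controls: 0 for no effect and ±100 for the full control effect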)
Outline: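 Cells expressing receptor plus cGMP biosensor are seeded and incubated overnight at 37C, then loaded with GloSensor reagent (2% final) at room temperature for 2 h. Library compounds go on for 30 min. A pre-read precedes agonist (hNppA, 0.1 nM final) and a 20-min readout.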

[7] = target: T1, Tyrosine-protein phosphatase non-receptor type substrate 1 (Homo sapiens) + Leukocyte surface antigen CD47 (Homo sapiens) (UniProt P78324+Q08722); test: CD47-SIRPalpha protein protein interaction - LANCE assay qHTS validation (AID 1347057; active = well fitted curve in the direction sought with a large enough effect in the signal ratio, with a control signal flat, not every such curve was filed as active; the % refers to the signal ratio; note: series mostly up to about 38 µM; 0% is about no effect)
Outline: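 Inhibition of soluble CD47/SIRPalpha ectodomain association by titrated compounds, measured as 665/615 nm time-resolved FRET ratio after sequential 30 min room-temperature incubations.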

[8] = target: T1, Tyrosine-protein phosphatase non-receptor type substrate 1 (Homo sapiens) + Leukocyte surface antigen CD47 (Homo sapiens); test: CD47-SIRPalpha protein protein interaction - HTRF assay qHTS validation (AID 1347058; active = well fitted curve in the direction sought with a large enough effect in the signal ratio, not every such curve was filed as active; the % refers to the signal ratio; note: series mostly up to about 38 µM; 0% is about no effect)
Outline: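 Soluble extracellular domains (6His-CD47, Avi-tag-biotinylated SIRPalpha) in PBS pH 7.4 with 0.05% IGEPAL CA-630. Compounds were preincubated 30 min at RT with CD47 and anti-His-Eu, then SIRPalpha and SAV-XL665 were added. TR-FRET 665/615 ratio.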

[9] = NS1 protein of Zika virus - qHTS assay to identify small molecule inhibitors in human HEK 293 cells (AID 1347053);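 note: series mostly up to about 46 µM; plate controls were infected untreated cells for no effect and uninfected cells for full effect; nearly all actives have a fitted effect of over 55% in size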
Outline: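 Compound-treated (1 h pre-infection) HEK 293 cells infected with ZIKV MR766, MOI = 0.5; after 24 h at 37 C, NS1 read by TR-FRET; data normalized to uninfected and infected controls.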

T1 sequence (P78324 whole entry, looked up, the tested form may be a part): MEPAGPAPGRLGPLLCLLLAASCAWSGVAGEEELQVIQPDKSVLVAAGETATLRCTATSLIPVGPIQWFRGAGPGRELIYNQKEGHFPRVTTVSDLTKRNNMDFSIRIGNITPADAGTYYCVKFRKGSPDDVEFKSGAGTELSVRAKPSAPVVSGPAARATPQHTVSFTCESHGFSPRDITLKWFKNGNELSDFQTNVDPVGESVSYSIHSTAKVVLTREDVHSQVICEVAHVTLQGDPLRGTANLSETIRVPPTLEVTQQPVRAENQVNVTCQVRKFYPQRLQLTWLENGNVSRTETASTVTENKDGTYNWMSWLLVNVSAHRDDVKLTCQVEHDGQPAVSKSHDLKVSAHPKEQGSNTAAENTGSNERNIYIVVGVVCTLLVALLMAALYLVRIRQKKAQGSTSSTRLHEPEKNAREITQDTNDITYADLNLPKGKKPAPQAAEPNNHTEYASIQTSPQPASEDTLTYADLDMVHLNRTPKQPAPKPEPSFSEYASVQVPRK
T1 sequence (Q08722 whole entry, looked up, the tested form may be a part): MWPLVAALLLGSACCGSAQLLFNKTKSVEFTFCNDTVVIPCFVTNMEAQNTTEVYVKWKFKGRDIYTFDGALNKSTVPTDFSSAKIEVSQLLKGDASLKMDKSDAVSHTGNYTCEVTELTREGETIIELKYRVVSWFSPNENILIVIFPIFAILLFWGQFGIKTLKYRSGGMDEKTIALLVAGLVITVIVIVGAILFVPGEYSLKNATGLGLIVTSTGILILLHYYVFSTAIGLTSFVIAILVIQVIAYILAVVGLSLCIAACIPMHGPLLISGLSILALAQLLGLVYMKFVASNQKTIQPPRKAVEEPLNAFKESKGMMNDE
Chain of Atrial natriuretic peptide receptor 1 (Homo sapiens) (P16066 whole entry, looked up): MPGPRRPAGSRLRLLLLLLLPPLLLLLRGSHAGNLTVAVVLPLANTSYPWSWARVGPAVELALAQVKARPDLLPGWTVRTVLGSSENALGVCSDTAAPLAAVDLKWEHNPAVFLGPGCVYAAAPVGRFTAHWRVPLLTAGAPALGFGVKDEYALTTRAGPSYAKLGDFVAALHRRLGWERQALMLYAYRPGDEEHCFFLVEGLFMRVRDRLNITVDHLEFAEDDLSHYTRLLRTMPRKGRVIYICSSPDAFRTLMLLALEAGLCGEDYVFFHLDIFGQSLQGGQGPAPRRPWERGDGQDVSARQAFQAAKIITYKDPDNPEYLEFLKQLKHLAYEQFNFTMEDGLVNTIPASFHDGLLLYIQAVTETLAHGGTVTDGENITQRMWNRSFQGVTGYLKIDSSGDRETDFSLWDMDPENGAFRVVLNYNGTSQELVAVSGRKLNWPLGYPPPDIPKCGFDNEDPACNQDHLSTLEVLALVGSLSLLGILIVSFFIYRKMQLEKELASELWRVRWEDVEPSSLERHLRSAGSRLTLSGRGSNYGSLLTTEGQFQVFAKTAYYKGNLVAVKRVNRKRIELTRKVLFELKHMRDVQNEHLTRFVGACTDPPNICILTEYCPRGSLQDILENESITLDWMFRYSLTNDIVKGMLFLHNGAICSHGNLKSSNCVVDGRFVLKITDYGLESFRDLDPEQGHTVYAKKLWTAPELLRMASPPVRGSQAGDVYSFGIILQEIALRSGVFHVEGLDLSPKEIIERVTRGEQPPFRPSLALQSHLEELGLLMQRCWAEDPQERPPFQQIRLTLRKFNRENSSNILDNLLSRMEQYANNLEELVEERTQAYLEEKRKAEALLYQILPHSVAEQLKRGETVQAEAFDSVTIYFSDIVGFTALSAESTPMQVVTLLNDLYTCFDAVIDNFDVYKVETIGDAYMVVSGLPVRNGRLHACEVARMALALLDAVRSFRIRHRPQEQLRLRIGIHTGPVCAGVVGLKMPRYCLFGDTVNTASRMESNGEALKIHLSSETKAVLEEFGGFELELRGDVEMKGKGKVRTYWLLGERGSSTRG

CSc1ccc2c(c1)C(N1CCN(C)CC1)Cc1ccccc1S2 (stereo unspecified)
inactive: outcome [1] | outcome [2] | Potency [3] | outcome [4] | Potency [5] | outcome [6] | outcome [7] | outcome [8]

CC[C@@]1(c2ccccc2)NC(=O)N(C)C1=O
inactive: outcome [1] | outcome [2] | Potency [3] | outcome [4] | Potency [5]

Oc1ccc(C(O)CNCCCCCCNCC(O)c2ccc(O)c(O)c2)cc1O (stereo unspecified)
inactive: outcome [1] | outcome [2] | Potency [3] | outcome [4] | Potency [5] | Potency [9]

O=S(=O)(O)c1cc(I)c(O)c2ncccc12
inactive: outcome [1] | outcome [2] | Potency [3] | outcome [4] | Potency [5]

OCC(O)CN1CCN(c2ccccc2)CC1 (stereo unspecified)
inactive: outcome [1] | outcome [2] | Potency [3] | outcome [4] | Potency [5] | Potency [9]

NCCNCCNCCNCCN
inactive: activity change, negative = inhibition [1] -1.07% [at 9.06 µM] | activity change, negative = inhibition [2] 14.1% [at 9.06 µM] | Potency [3] | outcome [4] | Potency [5]

CC1=C(CC(=O)O)c2cc(F)ccc2/C1=C\c1ccc(S(C)=O)cc1 (stereo unspecified)
inactive: outcome [1] | outcome [2] | Potency [3] | outcome [4] | Potency [5] | outcome [6] | Potency [9]

CCN(CC)C(=O)Nc1ccc(OCC(O)CNC(C)(C)C)c(C(C)=O)c1 (stereo unspecified)
inactive: outcome [1] | outcome [2] | Potency [3] | outcome [4] | Potency [5] | Potency [9]

CCCCC(CC)COC(=O)c1ccccc1O (stereo unspecified)
inactive: outcome [1] | outcome [2] | Potency [3] | outcome [4] | Potency [5] | Potency [9]

Cc1ncc(COP(=O)(O)O)c(C=O)c1O
inactive: outcome [1] | outcome [2] | Potency [3] | outcome [4] | Potency [5] | Potency [9]

CN1[C@@H]2CC[C@H]1CC(OC(=O)C(O)c1ccccc1)C2 (stereo partly specified)
inactive: outcome [1] | outcome [2] | Potency [3] | outcome [4] | Potency [5] | Potency [9]

Cc1cccc(Nc2cc(Cl)nc(SCC(=O)O)n2)c1C
inactive: outcome [1] | outcome [2] | Potency [3] | outcome [4] | Potency [5] | Potency [9]

CC(C)(O)c1ccccc1CC[C@@H](SCC1(CC(=O)O)CC1)c1cccc(/C=C/c2ccc3ccc(Cl)cc3n2)c1
inactive: outcome [1] | outcome [2] | Potency [3] | outcome [4] | Potency [5] | Potency [9]

CCOC(=O)c1ccc(O)cc1
inactive: outcome [1] | outcome [2] | Potency [3] | outcome [4] | Potency [5] | Potency [9]

c1ccc(CN(CC2=NCCN2)c2ccccc2)cc1
inactive: outcome [1] | outcome [2] | Potency [3] | outcome [4] | Potency [5] | Potency [9]

CCOc1ccc2ccccc2c1C(=O)N[C@@H]1C(=O)N2[C@@H]1SC(C)(C)[C@@H]2C(=O)O
inactive: outcome [1] | outcome [2] | Potency [3] | outcome [4] | Potency [5] | Potency [9]

CCN(CC)CCSC(=O)C(c1ccccc1)c1ccccc1
inactive: outcome [1] | outcome [2] | Potency [3] | outcome [4] | Potency [5] | Potency [9]

CC(=O)Nc1ccc(/C=N/NC(N)=S)cc1
inactive: outcome [1] | outcome [2] | Potency [3] | outcome [4] | Potency [5] | Potency [9]

C[C@H]1O[C@H](O[C@H]2[C@H](O)[C@@H](O)[C@@H](O[C@H]3[C@H](O)[C@@H](O)[C@H](O)O[C@@H]3CO)O[C@@H]2CO)[C@H](O)[C@@H](O)[C@@H]1N[C@H]1C=C(CO)[C@@H](O)[C@H](O)[C@H]1O
inactive: outcome [1] | outcome [2] | Potency [3] | outcome [4] | Potency [5] | Potency [9]

O=C(O)Cc1sc(-c2ccccc2)nc1-c1ccc(Cl)cc1
inactive: outcome [1] | outcome [2] | Potency [3] | outcome [4] | Potency [5] | Potency [9]

NC(=O)NNc1ccccc1
inactive: outcome [1] | outcome [2] | Potency [3] | outcome [4] | Potency [5] | Potency [9]

C[C@]12CC[C@@H]3c4ccc(O)cc4CC[C@H]3[C@@H]1CC[C@@H]2OC(=O)CCC1CCCC1
active: Potency [5] 6.51 µM and 8.2 µM
inactive: outcome [1] | outcome [2] | Potency [3] | outcome [4] | Potency [9]

CN(N=O)C(=O)N[C@@H]1[C@@H](O)[C@H](O)[C@@H](CO)O[C@@H]1O
inactive: outcome [1] | outcome [2] | Potency [3] | outcome [4] | Potency [5] | Potency [9]

CCOc1nc2cccc(C(=O)O)c2n1Cc1ccc(-c2ccccc2-c2nn[nH]n2)cc1
inactive: outcome [1] | outcome [2] | Potency [3] | outcome [4] | Potency [5] | Potency [9]

C[C@@H](O)[C@H](N)C(=O)O
inactive: outcome [1] | outcome [2] | Potency [3] | outcome [4] | Potency [5] | Potency [9]

CCCc1c(OCCCCc2nn[nH]n2)ccc(C(C)=O)c1O
inactive: outcome [1] | outcome [2] | Potency [3] | outcome [4] | Potency [5] | Potency [9]

O=C(O)CC(O)C(=O)O (stereo unspecified)
inactive: outcome [1] | outcome [2] | Potency [3] | outcome [4] | Potency [5] | Potency [9]

CC1(C)[C@@H]2CC[C@@]1(C)C(=O)C2
inactive: outcome [1] | outcome [2] | Potency [3] | outcome [4] | Potency [5] | Potency [9]

CC(=O)CCC(=O)O
inactive: outcome [1] | outcome [2] | Potency [3] | outcome [4] | Potency [5] | Potency [9]

CCCCCCCCCCCCOS(=O)(=O)O
inactive: outcome [1] | outcome [2] | Potency [3] | outcome [4] | Potency [5] | Potency [9]

Nc1ccc(S(=O)(=O)Nc2ccccc2)cc1
inactive: outcome [1] | outcome [2] | Potency [3] | outcome [4] | Potency [5] | Potency [9]
